This note sets out measurements from PMC8222333, “AsCas12a ultra nuclease facilitates the rapid generation of therapeutic cell medicines”.

Some targets named below: dAsCas12a E174R (Acidaminococcus sp., UniProt U2UMQ6 1-1307, E174R;D908A;E993A;D1235A); dAsCas12a S542R (Acidaminococcus sp., UniProt U2UMQ6 1-1307, S542R;D908A;E993A;D1235A); d-enCas12a (Acidaminococcus sp., UniProt U2UMQ6 1-1307, E174R;S542R;K548R;D908A;E993A;D1235A); d-enCas12a-Ultra (Acidaminococcus sp., UniProt U2UMQ6 1-1307, E174R;S542R;K548R;M537R;F870L;D908A;E993A;D1235A).

Common to all, as to test: Spec-seq (native PAGE EMSA with sequencing of bound and unbound); 25 mM Tris-HCl pH 7.4, 150 mM KCl, 5 mM MgCl2, 10% glycerol, 1 mM DTT, 40 ng/uL salmon sperm DNA; 400 nM Cas12a, 480 nM crRNA, 50 nM library, 37 C 1 h; native PAGE at room temperature; high values mean tight binding
Common to all, as to details: protein: recombinant
(In general: A gel shift assay detects complexes by their altered migration in electrophoresis.)

Changes are numbered by the printed parent chain.
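Note: relative affinity from the bound to unbound sequence frequency ratio in Spec-seq.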

B1: GATC (dsDNA)
DNA 1: GCTATCTAGTGCTCAGTACGCACTGGATCAGGAAACTTCTGGCAGGACCAGGTCATGAGATCGGAAGAGCACACGTCTGAACTCCAGTCA
DNA 2: TGACTGGAGTTCAGACGTGTGCTCTTCCGATCTCATGACCTGGTCCTGCCAGAAGTTTCCTGATCCAGTGCGTACTGAGCACTAGATAGC
RNA: AAUUUCUACUCUUGUAGAUAGGAAACUUCUGGCAGGACC
Regarding B1, the binding signal in the assay with dAsCas12a E174R was -8.27 lnKA; with dAsCas12a S542R it was -8.34 lnKA; with d-enCas12a, -3.86 lnKA; with d-enCas12a-Ultra, -1.57 lnKA.

B2: GCGC (dsDNA)
DNA 1: B1 DNA 1 with A27C, T28G
DNA 2: B1 DNA 2 with A63C, T64G
RNA: B1 RNA
Regarding B2, the binding signal is -8.88 lnKA in the assay with dAsCas12a E174R, -8.38 lnKA in the assay with dAsCas12a S542R, -5.81 lnKA with d-enCas12a and -3.32 lnKA with d-enCas12a-Ultra.

B3: GCCA (dsDNA)
DNA 1: B1 DNA 1 with A27C, T28C, C29A
DNA 2: B1 DNA 2 with G62T, A63G, T64G
RNA: B1 RNA
On to B3, for which the binding signal with dAsCas12a E174R is -8.91 lnKA; with dAsCas12a S542R, -6.67 lnKA; with d-enCas12a it was -4.72 lnKA; in the assay with d-enCas12a-Ultra, -1.33 lnKA.

B4: TACT (dsDNA)
DNA 1: B1 DNA 1 with G26T, T28C, C29T
DNA 2: B1 DNA 2 with G62A, A63G, C65A
RNA: B1 RNA
For B4, the binding signal with dAsCas12a E174R is -8.98 lnKA; with dAsCas12a S542R, -7.99 lnKA; in the assay with d-enCas12a, -2.8 lnKA; with d-enCas12a-Ultra it was -0.733 lnKA.

B5: GGGG (dsDNA)
DNA 1: B1 DNA 1 with A27G, T28G, C29G
DNA 2: B1 DNA 2 with G62C, A63C, T64C
RNA: B1 RNA
As to B5, the values for the binding signal with dAsCas12a E174R, with d-enCas12a and in the assay with d-enCas12a-Ultra were -8.85 lnKA, -5.75 lnKA and -3.49 lnKA, respectively.

B6: AAAG (dsDNA)
DNA 1: B1 DNA 1 with G26A, T28A, C29G
DNA 2: B1 DNA 2 with G62C, A63T, C65T
RNA: B1 RNA
For B6, the values for the binding signal with dAsCas12a S542R, in the assay with d-enCas12a and with d-enCas12a-Ultra were -8.45 lnKA, -5.7 lnKA and -3.44 lnKA, respectively.

B7: GTAA (dsDNA)
DNA 1: B1 DNA 1 with A27T, T28A, C29A
DNA 2: B1 DNA 2 with G62T, A63T, T64A
RNA: B1 RNA
As to B7, the binding signal is -9 lnKA with dAsCas12a E174R, -8.01 lnKA with dAsCas12a S542R, -5.51 lnKA with d-enCas12a and -3.27 lnKA with d-enCas12a-Ultra.

B8: GTAT (dsDNA)
DNA 1: B1 DNA 1 with A27T, T28A, C29T
DNA 2: B1 DNA 2 with G62A, A63T, T64A
RNA: B1 RNA
As to B8, the binding signal was -8.95 lnKA in the assay with dAsCas12a E174R, -8.41 lnKA with dAsCas12a S542R, -5.69 lnKA in the assay with d-enCas12a and -3.33 lnKA with d-enCas12a-Ultra.

B9: GTGC (dsDNA)
DNA 1: B1 DNA 1 with A27T, T28G
DNA 2: B1 DNA 2 with A63C, T64A
RNA: B1 RNA
Take B9: the binding signal in the assay with dAsCas12a E174R is -8.98 lnKA; in the assay with dAsCas12a S542R it was -8.4 lnKA; with d-enCas12a, -5.24 lnKA; with d-enCas12a-Ultra it was -2.1 lnKA.

B10: AAAC (dsDNA)
DNA 1: B1 DNA 1 with G26A, T28A
DNA 2: B1 DNA 2 with A63T, C65T
RNA: B1 RNA
For the molecule B10, the binding signal was -8.48 lnKA in the assay with dAsCas12a S542R, -5.25 lnKA in the assay with d-enCas12a and -2.57 lnKA with d-enCas12a-Ultra.

B11: TGCA (dsDNA)
DNA 1: B1 DNA 1 with G26T, A27G, T28C, C29A
DNA 2: B1 DNA 2 with G62T, A63G, T64C, C65A
RNA: B1 RNA
With B11, the binding signal in the assay with dAsCas12a E174R is -8.93 lnKA; with dAsCas12a S542R, -8.02 lnKA; with d-enCas12a it was -2 lnKA; with d-enCas12a-Ultra it was -0.483 lnKA.

B12: GTCA (dsDNA)
DNA 1: B1 DNA 1 with A27T, T28C, C29A
DNA 2: B1 DNA 2 with G62T, A63G, T64A
RNA: B1 RNA
B12: the binding signal with dAsCas12a E174R is -8.52 lnKA; with dAsCas12a S542R, -6.38 lnKA; with d-enCas12a it was -2.71 lnKA; with d-enCas12a-Ultra, -0.526 lnKA.

B13: TGCC (dsDNA)
DNA 1: B1 DNA 1 with G26T, A27G, T28C
DNA 2: B1 DNA 2 with A63G, T64C, C65A
RNA: B1 RNA
For the molecule B13, the binding signal in the assay with dAsCas12a E174R is -8.73 lnKA; with dAsCas12a S542R it was -7.76 lnKA; with d-enCas12a it was -1.44 lnKA; in the assay with d-enCas12a-Ultra, -0.407 lnKA.

B14: GGCG (dsDNA)
DNA 1: B1 DNA 1 with A27G, T28C, C29G
DNA 2: B1 DNA 2 with G62C, A63G, T64C
RNA: B1 RNA
Take B14: the binding signal is -8.97 lnKA with dAsCas12a E174R, -8.43 lnKA with dAsCas12a S542R, -5.65 lnKA with d-enCas12a and -2.64 lnKA in the assay with d-enCas12a-Ultra.

B15: TCGG (dsDNA)
DNA 1: B1 DNA 1 with G26T, A27C, T28G, C29G
DNA 2: B1 DNA 2 with G62C, A63C, T64G, C65A
RNA: B1 RNA
With B15, the binding signal with dAsCas12a E174R was -8.87 lnKA; with dAsCas12a S542R, -8.02 lnKA; with d-enCas12a, -5.8 lnKA; in the assay with d-enCas12a-Ultra, -3.45 lnKA.

B16: AAAA (dsDNA)
DNA 1: B1 DNA 1 with G26A, T28A, C29A
DNA 2: B1 DNA 2 with G62T, A63T, C65T
RNA: B1 RNA
In the case of B16, the binding signal with dAsCas12a S542R was -8.41 lnKA; with d-enCas12a, -5.66 lnKA; with d-enCas12a-Ultra it was -3.17 lnKA.
